Results on 13 compounds are retold here after PubChem BioAssay.

Molecules are shown by their SMILES. Active and inactive are the calls of the source.

Assay [1] is described as follows: A549 cell viability effects, profiling panel, calcein-AM fluorescence, 48 h, basal (AID 1162). The settings on record: higher = more signal.
Assay [2] can be described thus: adipocyte viability effects, profiling panel, cell-based, 3T3-L1 adipocytes, calcein-AM fluorescence, 48 h, basal (AID 1163). To be noted: 3T3-L1 adipocytes viability, higher = more signal.
Assay [3] is described as follows: HepG2 cell viability effects, profiling panel, calcein-AM fluorescence, 48 h, basal (AID 1164). To be noted: higher = more signal.
A short description of assay [4]: MM1S cell viability effects, profiling panel, calcein-AM fluorescence, 48 h, basal (AID 1165).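 Also: viability of MM1S multiple myeloma cells under basal unstimulated conditions.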 The settings on record: higher = more signal.
Assay [5] is described as follows: basal RPMI8226 viability, no added stimulus, profiling panel, cell-based, calcein-AM fluorescence, 48 h, PK04 Diversity Set (AID 1166).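 Also: cells grown under basal conditions without added stimulus.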 The settings on record: RPMI8226 myeloma viability, higher = more signal.
A short description of assay [6]: basal HepG2 mitochondrial membrane potential changes, profiling panel, cell-based, JC-1 fluorescence, 24 h, 100 nL compound (AID 1167). The settings on record: higher = more signal.
A short description of assay [7]: basal 3T3-L1 adipocyte mitochondrial potential changes, profiling panel, cell-based, JC-1 fluorescence, 3T3-L1 adipocytes, 24 h, 100 nL compound (AID 1168). The settings on record: JC-1 mitochondrial fluorescence, higher = more signal, called active from +8 up or from −8 down.
Assay [8] in a line: basal RPMI8226 mitochondrial membrane potential changes, profiling panel, cell-based, JC-1 fluorescence, 24 h, 100 nL compound (AID 1169). To be noted: RPMI8226 myeloma, JC-1 mitochondrial potential fluorescence, higher = more signal.
A short description of assay [9]: basal MM1S mitochondrial membrane potential changes, profiling panel, cell-based, JC-1 fluorescence, 24 h, 100 nL compound (AID 1170). The settings on record: higher = more signal.
Assay [10] can be described thus: A549 lung cancer cell viability effects, profiling panel, resazurin fluorescence, 24 h, PK04 Diversity Set (AID 1171). To be noted: higher = more signal, called active from +8 up or from −8 down. A general note: Resazurin is reduced to fluorescent resorufin, in cell work by metabolically active cells.
Also: test concentration not given here.

In the case of `[N-]=[N+]=Nc1ccccc1[C@H]1OC(c2ccc(OCCCO)cc2)=N[C@@]1(CCS(=O)(=O)c1ccccc1)C(=O)NCc1ccccc1`, the z-score in assay [1] was -0.0804; in [2] it was -0.337; in assay [3], -0.777; in assay [4] it was -0.99; in assay [5], -0.816; in assay [6] it was -0.337. Besides, the z-score is -0.327 (inactive) in assay [7], -0.929 in assay [8], -0.673 in assay [9] and 1.09 (inactive) in assay [10].
With `COCCCNC(=O)[C@]1(Cc2ccccc2)N=C(c2ccc(OCCCO)cc2)O[C@@H]1c1ccccc1CN=[N+]=[N-]`, the z-score is 1.16 in [1]; 0.52 in assay [2]; 1.57 in [3]; -0.488 in assay [4]; -2.52 in assay [5]; 2.15 in [6]. Besides, the z-score was -0.0892 (inactive) in assay [7], -0.985 in assay [8], -0.712 in assay [9] and -1.43 (inactive) in assay [10].
For `CN1C(=O)C2C=CC(C(O)C=Cc3ccc([N+](=O)[O-])cc3)N(Nc3ccccc3)C2C1=O` (stereo not given), the z-score in assay [1] is -0.598; in assay [2], -1.6; in assay [3] it was -0.432; in [4], -0.655; in assay [5], -0.997; in [6], -1.53. In addition, the z-score in assay [7] was -1.48 (inactive); in assay [8], -0.634; in [9] it was -0.681; in assay [10], -0.408 (inactive).
In the case of `COC(=O)c1c2oc(c1C(=O)OC)C(=O)NC1(CCCCC1)c1cn(nn1)C[C@H](Cc1ccccc1)NC(=O)N[C@H](CO)CC2`, the z-score in assay [1] is 0.947; in assay [2], -0.0442; in assay [3], 0.22; in assay [4], 0.813; in assay [5], 1.17; in assay [6] it was 0.537. The z-score in [7] is 0.691 (inactive); in assay [8], 0.564; in assay [9] it was -0.887; in assay [10], 1.09 (inactive).
For the compound `COC(=O)c1c(CC[C@@H](CO)NC(=O)NCCc2c[nH]c3ccccc23)oc(C(=O)Cc2ccccc2)c1C(=O)OC`, the z-score in [1] was -0.22; in assay [2] it was 1.12; in [3], -0.496; in [4], 0.49; in assay [5], 0.459; in assay [6], -1.27. For the same compound, the z-score was -0.484 (inactive) in [7], 0.636 in [8], 0.0389 in [9] and 0.926 (inactive) in [10].
`C[C@H]1C2[C@H](Cc3ccccc3)NC(=O)[C@]23C(=O)NCC(=O)N2CCC[C@H]2C(=O)NC/C=C/CCC/C=C/C3[C@@H]2O[C@]12C` (stereo not given in full): the z-score in assay [1] was 0.776; in assay [2], 1.42; in [3] it was -0.39; in [4] it was -0.37; in assay [5], -0.682; in [6], 0.624. Moreover, the z-score in [7] is 0.244 (inactive); in assay [8], -0.877; in assay [9], 1.41; in [10], -1.46 (inactive).
Consider `C=C(C)[C@@H]1CC=C(C(O)C2C=CC3C(=O)NC(=O)C3N2Nc2ccc(Cl)cc2Cl)CC1` (stereo not given in full), for which the z-score in assay [1] is -3.8; in [2], 0.641; in assay [3], -3.88; in assay [4], -3.71; in [5] it was -3.89; in assay [6] it was -3.7. For the same compound, the z-score in assay [7] was -0.432 (inactive); in assay [8], -0.934; in assay [9] it was -0.944; in [10], -2.76 (inactive).
Turning to `COc1ccc([Si](C)(C)[C@@H]2[C@@H](CCn3cc(CCO)nn3)O[C@]3(C(=O)N(Cc4cccc(N5C(=O)c6cccc7cccc5c67)c4)c4ccccc43)[C@H]2C)cc1`, the z-score in assay [1] is -2.01; in [2] it was 1.32; in assay [3], -4.46; in assay [4], -2.86; in [5], -4.41; in assay [6], -0.414. The z-score in assay [7] is 1.02 (inactive); in assay [8] it was -0.931; in [9], -2.16; in assay [10], -3.53 (inactive).
For the compound `[N-]=[N+]=NCc1ccccc1[C@@H]1OC(c2ccc(OCCCO)cc2)=N[C@]1(CCS(=O)(=O)c1ccccc1)C(N)=O`, the z-score in assay [1] is 0.338; in [2] it was -0.676; in assay [3], 0.834; in assay [4], 0.369; in assay [5], 0.102; in assay [6], -1.67. Further, the z-score in assay [7] was -0.0551 (inactive); in assay [8] it was -0.875; in assay [9], -1.16; in assay [10], -0.174 (inactive).
Take `COc1ccc(NN2C(C(O)c3ccc(N(C)C)cc3)C=CC3C(=O)N(C4CCCCC4)C(=O)C32)cc1` (stereo not given): the z-score in assay [1] is -0.441; in assay [2], -1.13; in assay [3] it was -0.173; in [4], 0.0375; in [5], -0.136; in [6], -0.134. Also, the z-score is -0.771 (inactive) in assay [7], 0.651 in [8], -1.63 in assay [9] and 0.19 (inactive) in assay [10].
For the compound `CCN(CC)c1ccc(N2CC=CC34O[C@@H]5/C=C\CCC(C)OC(=O)C5[C@H]3C(=O)N(CCCCCO)[C@@H]4C2=O)cc1` (stereo not given in full), the z-score in assay [1] was 0.192; in assay [2] it was -0.743; in [3], 0.0376; in assay [4], 1.56; in assay [5], -0.863; in assay [6] it was 0.423. Moreover, the z-score in assay [7] is 0.158 (inactive); in assay [8], -0.0486; in assay [9], 1.29; in assay [10], 0.697 (inactive).
Consider `COc1ccc(C(=O)Nc2ccc(CN3C(=O)[C@]4(O[C@H](CC(=O)N5CCC[C@H]5CO)[C@@H]([Si](C)(C)c5ccc(OC)cc5)[C@@H]4C)c4ccccc43)cc2)cc1`, for which the z-score is -1.14 in [1]; 0.362 in [2]; -4.53 in [3]; -2.83 in assay [4]; -4.35 in [5]; -2.48 in assay [6]. Besides, the z-score was -0.0307 (inactive) in assay [7], -1.09 in [8], -2.1 in assay [9] and -1.98 (inactive) in assay [10].
As to `[N-]=[N+]=Nc1ccccc1C[C@@]1(C(=O)N2CCCCC2)N=C(c2ccc(OCCCO)cc2)O[C@@H]1c1ccccc1`, the z-score was 0.93 in [1]; 0.699 in [2]; 1.02 in [3]; -2.38 in [4]; -4.45 in assay [5]; 0.819 in assay [6]. For the same compound, the z-score in assay [7] was 0.883 (inactive); in [8], -1.19; in assay [9] it was 0.992; in assay [10], 1.41 (inactive).
